{
  "source": "paper PMC12864922",
  "about": "“TDP-43 directly inhibits mRNA accumulation in neurites through modulation of mRNA stability”",
  "binders": {"B1": {"name": "ENSMUSG00000043670.158|Diras1 (ssRNA)", "RNA": "GGGAGUUCUACAGUCCGACGAUCGCUUCGAUAUCCGCAUGCUACUGCUGAGAUAGAGACCUUGGCACAGUGGCACCUCGACAGCCACCCCGACUGGGGGUUUGGGGUGCUGAGGGUGGGGUGCCCAGCUGAGAGUCUAUCAGCAAAGUCCCUGUGUGCGGUGAUAGGACUAGUGGCUGCUGCCCUAGGGCUCUGACAGAAUCUGAGCCUCUUUGCUGGUCAUGUGUACUCUGGAGACUGUCCCCCAUGUCUGCCCUGAGUUACGGAGCCCCUGUGGUAUCUGCGAGACUGUCCAGGAGACUUGCUCUUGCGGUCGCACUAGUGUGGAAUUCUCGGGUGUCAAGG"}, "B2": {"name": "ENSMUSG00000022095.20|Fam160b2|21:25;227:231 (ssRNA)", "RNA": "GGGAGUUCUACAGUCCGACGAUCGCUUCGAUAUCCGCAUGCUAGGUGGGGGAAGAUUCCUGCCACACAACUUCUGCCCACGGGCAGUCUCCUGCCUGGCCAUGCUGCCACUCUGUCCUCCAUGCCGGGGACUUCAGCUGCAGGACACCUCACCUGUUGACCCCACGAGCUGAGGUUUCAAGGAGGUGCUGGCUCCUAAGGCAGUGGUAUUCUUGGAGCCUUUUAGAGGAGCUAGAGGAUGGCCAGUGAGCGCCUAGAUGCUGCCCUGCAACACAUGCGUGACUAUCUCUGCUAUAUUGUGACCCUCUUGCGGUCGCACUAGUGUGGAAUUCUCGGGUGUCAAGG"}, "B3": {"name": "ENSMUSG00000035202.138|Lars2 (ssRNA)", "RNA": "GGGAGUUCUACAGUCCGACGAUCGCUUCGAUAUCCGCAUGCUAAUAAAGGAUUUUAAAUUUUUUUACAAGUGAGAACCUAGCAUGUCAAGGUCCUAGGUUCCAUCUCCAACACGAAAAAAGCAAGGCAACUCUACCAAAGAAACUAAUUACAUACUUGUAUUCCCAAUAUGUGAGAAGCUGAGGAAGGAGGAUCAUGAGUUUAAAGCCAUCCUUGGUUACAUGAGACUCUUGUCUCAAAGAACUACCAGGGAUCCUAAUGGACAACAAAGGUUGAAAACCAUUGAAUUAAUAAAUGUUGUGAACUCUUGCGGUCGCACUAGUGUGGAAUUCUCGGGUGUCAAGG"}, "B4": {"name": "ENSMUSG00000061578.722|Ksr2 (ssRNA)", "RNA": "GGGAGUUCUACAGUCCGACGAUCGCUUCGAUAUCCGCAUGCUAUCUCUGAAUGUACGUGGGGGACUCCAACAGAUGUUGGGAGAAGACUCAAUAUGAGCAUACGGGGUCAUUGUUCAAUCCUGUAUCAAGACCUUGGAGUUGUCUAAGGCUGUGGGUUUUAAAUACCUGCUGCAGGCCUCCCAUCUCUGGCUCUUUGUUUCCACUCUGGCCCAAGUUUGAGUCUCCAUAUGGGCCCUUCCUGUCCUCAUGCCCUGCCUGUCUUCAUUCCACCCAUCCACCCUCCUAAGGAUUGGUCUUGUUCCCUCUUGCGGUCGCACUAGUGUGGAAUUCUCGGGUGUCAAGG"}, "B5": {"name": "ENSMUSG00000058297.267|Spock2 (ssRNA)", "RNA": "GGGAGUUCUACAGUCCGACGAUCGCUUCGAUAUCCGCAUGCUAUGAUAUAUUUGAUGAAGAAUUCCUUACCUGGGCCUCUGAUACCCUUUGGUACGCGUACGUGUGUGUGGCGCGUAUACGUGUGUGUGUGUGUGUGUGUGUGUGUGUGUGUGUGUGUGUGUGAGAGAGAGAGAGAGAGAGAGAGAGAGAGAGAGAGAGAAAGAGAGAGAGAAUGAGAGAGAAUGAGAGAGAGAAUACCCGAGGGCCACCCUGAUGCCCAGGAAGAGUGAGGGCAGCCCCCUGUGUGGUGGAAGAGGCUGGGCCUCUUGCGGUCGCACUAGUGUGGAAUUCUCGGGUGUCAAGG"}, "B6": {"name": "ENSMUSG00000058297.271|Spock2 (ssRNA)", "RNA": "GGGAGUUCUACAGUCCGACGAUCGCUUCGAUAUCCGCAUGCUAUACCUGGGCCUCUGAUACCCUUUGGUACGCGUACGUGUGUGUGGCGCGUAUACGUGUGUGUGUGUGUGUGUGUGUGUGUGUGUGUGUGUGUGUGUGAGAGAGAGAGAGAGAGAGAGAGAGAGAGAGAGAGAGAAAGAGAGAGAGAAUGAGAGAGAAUGAGAGAGAGAAUACCCGAGGGCCACCCUGAUGCCCAGGAAGAGUGAGGGCAGCCCCCUGUGUGGUGGAAGAGGCUGGGCAGCUAGCUACUGGGGACCUUGUGCCUCUUGCGGUCGCACUAGUGUGGAAUUCUCGGGUGUCAAGG"}, "B7": {"name": "ENSMUSG00000058297.268|Spock2 (ssRNA)", "RNA": "GGGAGUUCUACAGUCCGACGAUCGCUUCGAUAUCCGCAUGCUAAUUUGAUGAAGAAUUCCUUACCUGGGCCUCUGAUACCCUUUGGUACGCGUACGUGUGUGUGGCGCGUAUACGUGUGUGUGUGUGUGUGUGUGUGUGUGUGUGUGUGUGUGUGUGAGAGAGAGAGAGAGAGAGAGAGAGAGAGAGAGAGAGAAAGAGAGAGAGAAUGAGAGAGAAUGAGAGAGAGAAUACCCGAGGGCCACCCUGAUGCCCAGGAAGAGUGAGGGCAGCCCCCUGUGUGGUGGAAGAGGCUGGGCAGCUAGCUCUUGCGGUCGCACUAGUGUGGAAUUCUCGGGUGUCAAGG"}, "B8": {"name": "ENSMUSG00000058297.266|Spock2 (ssRNA)", "RNA": "GGGAGUUCUACAGUCCGACGAUCGCUUCGAUAUCCGCAUGCUAUUUCCUUGAUAUAUUUGAUGAAGAAUUCCUUACCUGGGCCUCUGAUACCCUUUGGUACGCGUACGUGUGUGUGGCGCGUAUACGUGUGUGUGUGUGUGUGUGUGUGUGUGUGUGUGUGUGUGUGUGAGAGAGAGAGAGAGAGAGAGAGAGAGAGAGAGAGAGAAAGAGAGAGAGAAUGAGAGAGAAUGAGAGAGAGAAUACCCGAGGGCCACCCUGAUGCCCAGGAAGAGUGAGGGCAGCCCCCUGUGUGGUGGAAGAGGCUCUUGCGGUCGCACUAGUGUGGAAUUCUCGGGUGUCAAGG"}, "B9": {"name": "ENSMUSG00000031028.129|Tub (ssRNA)", "RNA": "GGGAGUUCUACAGUCCGACGAUCGCUUCGAUAUCCGCAUGCUACCAAAUAUCUGAGUGGAUGGGGAUGAUAGGAGUCAUCCAGUAGACUCCCUACAUCAGGGCUCUCAGCAGCCCCAGCACAACACCUAUGACACACACACAGGAUCUAGGUCACCAUUCAAGUAAUGGUAUGCUUCAGGAAGAAUGUCCUCUCUGGGAAGACUCAGCUCCCAUUAUUGCCAGCAUGCCAUGAUCAGUGAGGGCUGUGUGCCAUGCUUAGGGGGAUGGCGCAGGGUGAGGGGAGCAGAGGAUAUUUUAGGGCCCUCUUGCGGUCGCACUAGUGUGGAAUUCUCGGGUGUCAAGG"}, "B10": {"name": "ENSMUSG00000058297.78|Spock2 (ssRNA)", "RNA": "GGGAGUUCUACAGUCCGACGAUCGCUUCGAUAUCCGCAUGCUACUCAGCCCAACACCUGGAAUCCCUGCCCUGCCUAAUCAGCCCUACCCCAUCCUGCCUUUCUUCCUUCCUCUUCUGAGGCCAGGGAGAGGGAGGGAGGGCAGGCAGCUGAAAGCUGAGCGUCCUCCCCAAAUUGGGCUGAUUUGAUAUGAAAGCCCCACCACGGUCUUGUGGUGAUGAGGCAGGACCUGUACACACAGCAAGGCUUACUAUCCGUCUCCUGACAUCCGAAGAGCUCGUCGCAGGUGUGUCUAAUGGCCCUUCUCUUGCGGUCGCACUAGUGUGGAAUUCUCGGGUGUCAAGG"}, "B11": {"name": "ENSMUSG00000031028.156|Tub|40:45;125:130 (ssRNA)", "RNA": "GGGAGUUCUACAGUCCGACGAUCGCUUCGAUAUCCGCAUGCUAAGCUCCCAUUAUUGCCAGCAUGCCAUGAUCAGUGAGGGCACACACCCAUGCUUAGGGGGAUGGCGCAGGGUGAGGGGAGCAGAGGAUAUUUUAGGGCCACAAGAGCUCAGAGGUAGCGGACCUCACACACGUUCACCAACAGCAAUGCUGAUCCCUGAGUAUAGGGCACAUGUCUCUUGGUUACCUCACUGGUUAAUGGCAGAGUUGAGAACCUCAAAUUCUUUUGUUCCUACUGUUGCCCAGAAACUAGACUCUCUGACCUCUUGCGGUCGCACUAGUGUGGAAUUCUCGGGUGUCAAGG"}, "B12": {"name": "ENSMUSG00000028439.157|Fam219a (ssRNA)", "RNA": "GGGAGUUCUACAGUCCGACGAUCGCUUCGAUAUCCGCAUGCUAUAGCUCAAAGUCCAGGAGCCAGGCUUCCAGAAAGGCUCUUCAAGAGCAAGCUUAAGGAAAUACAGUGAGCCAAGUGGCUGUAUGAUAUGGUAUGGUAUGGUAUGGUAUGGUAUGGUAUGGUAUGCACAUGUGUGUGCAUGUGUGUGUGCCUGUGUGUGUGCGUGUGCGUGUGUGUAUGUGUGUGCGUGUGUGUGUGUGUGUGUUGUACCCGAGUGUGUGUUGAGCCUAUCUGUCCAGGGAACCAGAUUGGUGUCCGAGAUCUCUUGCGGUCGCACUAGUGUGGAAUUCUCGGGUGUCAAGG"}, "B13": {"name": "ENSMUSG00000028439.156|Fam219a (ssRNA)", "RNA": "GGGAGUUCUACAGUCCGACGAUCGCUUCGAUAUCCGCAUGCUAUCACCCUAGCUCAAAGUCCAGGAGCCAGGCUUCCAGAAAGGCUCUUCAAGAGCAAGCUUAAGGAAAUACAGUGAGCCAAGUGGCUGUAUGAUAUGGUAUGGUAUGGUAUGGUAUGGUAUGGUAUGGUAUGCACAUGUGUGUGCAUGUGUGUGUGCCUGUGUGUGUGCGUGUGCGUGUGUGUAUGUGUGUGCGUGUGUGUGUGUGUGUGUUGUACCCGAGUGUGUGUUGAGCCUAUCUGUCCAGGGAACCAGAUUGGUGUCCUCUUGCGGUCGCACUAGUGUGGAAUUCUCGGGUGUCAAGG"}},
  "note": "Whole data set: some 9,900 sequences, median “r (bound/input frequency ratio)” near 0.7, cut for the highest 2% near 6.5. The sample holds the highest values, similar sequences and a random draw of the others, so the mix is not that of the screen.",
  "data": [
    {"target": "TDP-43 (Homo sapiens, UniProt Q13148 1-414)", "sequence (Q13148 whole entry)": "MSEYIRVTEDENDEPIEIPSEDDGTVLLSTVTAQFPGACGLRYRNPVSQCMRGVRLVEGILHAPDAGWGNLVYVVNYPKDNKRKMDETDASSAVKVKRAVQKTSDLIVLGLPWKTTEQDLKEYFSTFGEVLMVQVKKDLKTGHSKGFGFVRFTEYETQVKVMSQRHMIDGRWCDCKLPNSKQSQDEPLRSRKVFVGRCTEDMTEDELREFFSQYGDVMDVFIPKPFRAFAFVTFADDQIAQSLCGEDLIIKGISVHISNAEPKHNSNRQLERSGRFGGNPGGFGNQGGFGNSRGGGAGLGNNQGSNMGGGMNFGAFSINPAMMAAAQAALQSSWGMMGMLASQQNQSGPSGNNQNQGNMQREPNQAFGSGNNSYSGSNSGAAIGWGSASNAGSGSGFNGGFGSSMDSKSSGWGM", "experiment": "RNA Bind-n-Seq with designed 260-mer pool; 25 mM Tris-HCl, 150 mM KCl, 3 mM MgCl2, BSA (printed 500 mg/mL), 20 units/mL SUPERase IN; pH not stated; 500 nM RNA pool, 1 h, 4 C; TDP-43 5, 50, 500 nM; high values mean tight binding", "conditions": "protein: recombinant; tags: SBP (GST cleaved off with PreScission; pGEX-GST-SBP)", "method_in_brief": "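Duplicate measurements used two independent batches of recombinant SBP-tagged TDP-43, which was captured on streptavidin beads at 5, 50 or 500 nM. The beads were incubated with 500 nM of an in vitro-transcribed 260-nt 3′ UTR oligo pool for 1 h at 4 °C in 25 mM Tris-HCl, 150 mM KCl, 3 mM MgCl2, BSA and SUPERase IN. After washing, biotin elution, reverse transcription, PCR amplification and sequencing, binding was expressed as R: each oligo's normalized read abundance in the bound sample over its abundance in input.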", "values": [
      {"binder": "B1", "binding signal": "0.372 R (bound/input frequency ratio)"},
      {"binder": "B2", "binding signal": "0.271 R (bound/input frequency ratio)"},
      {"binder": "B3", "binding signal": "0.101 R (bound/input frequency ratio)"},
      {"binder": "B4", "binding signal": "1.64 R (bound/input frequency ratio)"},
      {"binder": "B5", "binding signal": "8.95 R (bound/input frequency ratio)"},
      {"binder": "B6", "binding signal": "8.28 R (bound/input frequency ratio)"},
      {"binder": "B7", "binding signal": "2.37 R (bound/input frequency ratio)"},
      {"binder": "B8", "binding signal": "5.83 R (bound/input frequency ratio)"},
      {"binder": "B9", "binding signal": "0.521 R (bound/input frequency ratio)"},
      {"binder": "B10", "binding signal": "0.631 R (bound/input frequency ratio)"},
      {"binder": "B11", "binding signal": "0.266 R (bound/input frequency ratio)"},
      {"binder": "B12", "binding signal": "7.39 R (bound/input frequency ratio)"},
      {"binder": "B13", "binding signal": "6.74 R (bound/input frequency ratio)"}
    ]}
  ]
}
